Measurements taken from ChEMBL document CHEMBL4513216, “Probing the Open Global Health Chemical Diversity Library for Multistage-Active Starting Points for Next-Generation Antimalarials” (ACS Infect Dis, 2020).
The whole screen tested about 69,000 compounds, of which about 8,600 (12%) showed an effect of 50% or more. The entries come from a sample that favours strong results as a whole.

Each compound was assayed on Plasmodium berghei (assay: Screen against P. berghei liver stage (PbLuc), transformed with Luciferase, at 10uM). Conditions: tested at 10 uM.
Format: functional, HepG2

SMILES	INHIBITION
CCn1cc(-c2cc(C(F)F)nc3sc(C(N)=O)c(N)c23)c(C)n1	-35.4%
O=C(c1cc2c(s1)CCC2)N1CCCC1Cn1cccn1 (stereo unspecified)	-18.8%
CN(C)S(=O)(=O)N1CCC2(CCCN(Cc3ccc(F)cc3)C2=O)C1 (stereo unspecified)	36.8%
CCCc1noc(CNc2ccc(C(=O)N3CCCC3)cc2C)n1	12.7%
O=C(CCn1cncn1)NC1CCS(=O)(=O)C1 (stereo unspecified)	49.9%
Cc1ccccc1CC(=O)N1CCOCC1c1c(C)n[nH]c1C (stereo unspecified)	41.65%
Cc1cccc2nc(CN3CCCC3Cn3cccn3)cn12 (stereo unspecified)	19.4%
CN1CCN(CC2CCN(C(=O)CCC3CCCCC3)CC2)CC1	21%
CC1(C(=O)NCc2cc(F)cc(F)c2)CCOCC1	37.5%
CC(C)n1ccc(C(=O)N2CCCC(n3cncn3)C2)n1 (stereo unspecified)	31.9%
N#Cc1ccccc1CN1CCC(c2nccn2CC(N)=O)CC1	-15.3%
CCn1nc(C)c(-c2cncn2CCN(C)C2CCCC2)c1C	27.6%
CCN(Cc1cnn(C)c1)C[C@H]1CC[C@@H](Cc2ccc(OC)nc2)O1	-22.3%
CN(C)c1cc(C2CCN(C(=O)c3cnn(C)c3)CC2)ccn1	26.4%
CC(C)(C)CN[C@@H]1CO[C@H](CNC(=O)Nc2ccccc2)[C@H]1O	41.1%
COC(=O)c1cc(C2CC2)nc2c(C#N)cnn12	25.9%
CCCNC(=O)c1sc(Nc2ccc(Cl)cn2)nc1C	-19.7%
CCC(C)(C)NC(=O)C[S+]([O-])Cc1csc(C2CCCC2)n1 (stereo unspecified)	63.8%
O=C(c1ccncc1)N1CCCn2nnc(Cn3cccn3)c2C1	33%

SMILES	INHIBITION
Cn1cc(Nc2cccc(C(=O)N(CC(N)=O)C3CCCC3)c2)cn1	82.2%
CCn1nc2c(cc1=O)CN(CCCN1CCCC1=O)CC2	16.8%
COCC(=O)N1CCC(=O)N(C2CCCC2)Cc2cc(F)ccc21	-13.3%
COCCC(=O)NCc1cccnc1-n1cnc2ccccc21	33.9%
COc1ccc(C2CCN(CCCC#N)CC2)cc1	63.5%
CC(C)c1nsc(N2CCCOCC2)n1	61.6%
CCn1ncc2c(C(F)(F)F)cc(-c3cnn(C)c3)nc21	19.55%
Cc1ncc(CC(=O)N2CCC3(CCC(=O)N(C4CC4)C3)CC2)c(=O)[nH]1	50.8%
Cc1nccc(NCc2cncc3c2CCN(CC2CC2)C3)n1	84.7%
Cc1ccc(C)c(C(=O)Nc2ccc(OC3CCN(C)CC3)cc2)c1	55.8%
Cc1cccc(OCCN2CCN(Cc3cnn(CCO)c3)CC2)c1	32.9%
CC(C)C(=O)N1CC[C@H]2N(C)CC[C@@]2(C(=O)N2CCCC2)CC1	3.81%
CO[C@H]1CCN(S(=O)(=O)N(C)C)[C@@H]2CN(Cc3cccnc3)C[C@H]12	-18.5%
O=C(c1cccnc1)N1CCOC(CCCc2ccccc2)C1 (stereo unspecified)	60.9%
COc1cccc([C@@H]2N[C@H](c3nccs3)Cc3ccsc32)c1OC	49.2%
COc1ccc(OC2CCN(c3ccncc3)CC2)cc1	55.1%
CC(=O)N1N=C(c2cccs2)OC1C(=O)Nc1ccc(C)cc1 (stereo unspecified)	-25.1%
N#Cc1cccc(C(=O)N2CCn3c(Cn4cncn4)cnc3C2)c1	-17.2%
CNC(=O)CN1C(=O)CCC12CCCN(Cc1cccc(F)c1)C2 (stereo unspecified)	32.1%

SMILES	INHIBITION
CN1CCN(C2COC3(CCN(Cc4ccc(F)cc4)CC3)C2)CC1 (stereo unspecified)	54.4%
COCCN1CCN(C(=O)C(c2cccc(F)c2)N(C)C)CC1 (stereo unspecified)	41.5%
Cn1nc(C#N)c2c1CN(C(=O)c1cccnc1)CCC2	9.3%
CN1CCN(c2ccc(NC(=O)c3ccccn3)c(C(F)(F)F)c2)CC1	-78.3%
CN(C)C(=O)C1CN(Cc2ccsc2)CCN(S(C)(=O)=O)C1 (stereo unspecified)	20.8%
NC(=O)c1ccc(NC(=O)N2CCN(c3cccs3)CC2)c(F)c1	44.3%
Cc1cc(C)n(CCN2CCN(C(=O)c3ccc(Br)o3)CC2)n1	-13.3%
COCCN1CC(C(=O)NCc2cccnc2-n2cccn2)CC1=O (stereo unspecified)	-29.8%
O=C(NCC1CCOCC1)[C@@H]1CC[C@@H]2[C@@H](CCN2Cc2ccncc2)O1	-54.7%
CCc1nc(C)sc1CN(Cc1ccncc1)C1CCN(C)CC1	18.8%
O=C(c1cncnc1)N1CCCC(c2nccs2)C1 (stereo unspecified)	13.54%
Cc1nc(Nc2nnc(C)s2)cc(C2CCCN2S(C)(=O)=O)n1 (stereo unspecified)	6.32%
CC(NCc1cnn(C)c1)c1ccc(OCc2nccn2C)cc1 (stereo unspecified)	49.5%
CCc1noc(CN2CCCC(Cn3nc(C)nc3C)C2)n1 (stereo unspecified)	18.2%
Cc1cc(C(=O)N2CCCC(n3cncn3)C2)c(C)n1CC1CC1 (stereo unspecified)	-41.6%
CCC[C@H]1CN(CCS(C)(=O)=O)C[C@@H]1NC(=O)c1ccccc1F	-30.2%
O=C(NCC(O)c1ccccc1C(F)(F)F)c1cccnc1 (stereo unspecified)	-2.97%
CCn1nc2c(cc1=O)CN(Cc1nc(N)c3ccccc3n1)CC2	15.8%
